Assay results as given in PubChem BioAssay (NCATS).
Values joined by “and” are separate entries in the source; they are usually repeats but may differ in a detail not shown here. Equal values may be shown once. Records with an inconclusive call do not appear. Entries that show only a call come without a potency. The source holds several records for some structures; these can differ, active in one and inactive in another. Values without a mark were called inactive. Active and inactive are the calls of the source. The call rests on the fitted dose curve; in most records, active means well fitted curve in the direction sought with a large enough effect; inconclusive means small, poorly fitted or top-dose-only effect, or another doubt; inactive means no such curve, though single readings can be large; an effect the other way counts as inactive or inconclusive.

Tests used:
[1] = qHTS of pediatric cancer cell lines to identify multiple opportunities for drug repurposing: Primary screen for A673 cells (AID 1347092); further: nearly all actives have a fitted effect of over 45% in size
Summary of the method: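 Titration-based qHTS on A673 cells: MIPE compounds spanned 11 points (0.78 nM to 46 µM final), NPC compounds 8 points (0.59 nM to 46 µM final). Viability after 48 h was measured by ATP luminescence.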

[2] = qHTS of pediatric cancer cell lines to identify multiple opportunities for drug repurposing: Primary screen for SK-N-MC cells (AID 1347093); on activity change, negative = cytotoxic: series mostly up to about 46 µM
Summary of the method: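 Metabolically active cells were quantified by ATP-dependent luminescence (CellTiter-Glo, 15 min at room temperature) following 48 h treatment. Cells had been plated at 500-1,000 per well and settled for 5 h beforehand.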

[3] = qHTS of pediatric cancer cell lines to identify multiple opportunities for drug repurposing: Primary screen for BT-37 cells (AID 1347094); on activity change, negative = cytotoxic: series mostly up to about 57 µM
Summary of the method: (§1)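 Primary screen of approved and investigational compounds on cells in growth media at 37 degrees C, 5% CO2. MIPE set at 11-point and NPC set at 8-point dilutions; viability scored by ATP-based luminescence at 48 hours.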

[4] = qHTS of pediatric cancer cell lines to identify multiple opportunities for drug repurposing: Primary screen for NB-EBc1 cells (AID 1347095)
Summary of the method: as §1

[5] = qHTS of pediatric cancer cell lines to identify multiple opportunities for drug repurposing: Primary screen for U-2 OS cells (AID 1347096); further: nearly all actives have a fitted effect of over 50% in size
Summary of the method: (§2)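 Cells (500-1,000/well) in growth media were settled 5 h at 37 degrees C, then given compounds for 48 h. Viability was read as CellTiter-Glo luminescence. Primary runs used MIPE at 11 points (0.78 nM-46 µM) and NPC at 8 points (0.59 nM-46 µM); follow-ups used 11 points.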

[6] = qHTS of pediatric cancer cell lines to identify multiple opportunities for drug repurposing: Primary screen for NB1643 cells (AID 1347099); further: nearly all actives have a fitted effect of over 50% in size
Summary of the method: as §1

[7] = qHTS of pediatric cancer cell lines to identify multiple opportunities for drug repurposing: Primary screen for LAN-5 cells (AID 1347100)
Summary of the method: as §2

[8] = qHTS of pediatric cancer cell lines to identify multiple opportunities for drug repurposing: Primary screen for BT-12 cells (AID 1347101); further: nearly all actives have a fitted effect of over 25% in size
Summary of the method: (§3)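 Cells (500-1,000/well) rested 5 h, then received compounds for 48 h; metabolically active cells were measured by CellTiter-Glo luminescence. Final concentrations spanned up to 46 µM (MIPE, 11-point) or 0.59 nM-46 µM (NPC, 8-point) in primary screens, 11-point in follow-ups.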

[9] = qHTS of pediatric cancer cell lines to identify multiple opportunities for drug repurposing: Primary screen for SK-N-SH cells (AID 1347098); further: nearly all actives have a fitted effect of over 65% in size;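 on activity change, negative = cytotoxic: DMSO served as neutral control and bortezomib at 2.3 µM as positive control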
Summary of the method: as §3

[10] = qHTS of pediatric cancer cell lines to identify multiple opportunities for drug repurposing: Primary screen for Saos-2 cells (AID 1347097); further: nearly all actives have a fitted effect of over 40% in size
Summary of the method: as §1
Potency means the concentration at half of the fitted maximal effect.

Compound	Potency [1]	Potency [2]	Potency [3]	Potency [4]	Potency [5]	Potency [6]	Potency [7]	Potency [8]	Potency [9]	Potency [10]	activity change, negative = cytotoxic [1]	activity change, negative = cytotoxic [2]	activity change, negative = cytotoxic [9]	activity change, negative = cytotoxic [6]	activity change, negative = cytotoxic [7]
O=C(OC1C[C@H]2CC[C@@H](C1)[N+]21CCCC1)C(O)(c1ccccc1)c1ccccc1 (some centres not stated)	inactive	14.8 µM (active)	inactive	inactive	inactive	10.5 µM (active)	inactive	inactive							
O=P(O)(O)C(O)(Cn1ccnc1)P(=O)(O)O	inactive	inactive	inactive	inactive	inactive	inactive	inactive	inactive	inactive						
COc1cc(Nc2c(C#N)cnc3cc(OCCCN4CCN(C)CC4)c(OC)cc23)c(Cl)cc1Cl	10.6 µM (active) and 11.8 µM (active)	2.11 µM (active) and 1.87 µM (active)	17.4 µM (active)	inactive	21.1 µM (active)				6.12 µM (active)	8330 nM (active)					
Cc1cc2c(s1)Nc1ccccc1N=C2N1CCN(C)CC1	inactive	inactive	inactive	inactive	inactive	inactive	inactive	inactive	inactive						
CCN(CCO)CCCC(C)Nc1ccnc2cc(Cl)ccc12 (configuration not stated)	2.35 µM (active)	2.96 µM (active)			inactive		3.72 µM (active)	inactive			4.16% [at 4.84 µM]	-1.47% [at 4.84 µM]	-2.15% [at 6 µM]	19.4% [at 4.84 µM]	22.8% [at 4.84 µM]
CCC(C)(Oc1ccc(C2(c3ccc(OC(C)(CC)C(=O)O)cc3)CCCCC2)cc1)C(=O)O (configuration not stated)	inactive	inactive	inactive	inactive	inactive	inactive	inactive		inactive						
O=C(NOCC1CC1)c1ccc(F)c(F)c1Nc1ccc(I)cc1Cl	10.6 µM (active) and 9.35 µM (active)	16.8 µM (active) and 1.87 µM (active)	24.6 µM (active) and 21.7 µM (active)	15 µM (active) and 8.33 µM (active)	18.7 µM (active)	16.6 µM (active)	16.8 µM (active) and 16.6 µM (active)		19.4 µM (active)	10.6 µM (active) and 16.6 µM (active)					
CC(C)C[C@H](NC(=O)[C@H](Cc1ccccc1)NC(=O)c1cnccn1)B(O)O	0.0531 µM (active)	0.006 µM (active)	0.0347 µM (active)	0.0376 µM (active)	0.0422 µM (active)	0.0299 µM (active)	0.0166 µM (active)	43.2 nM (active)	0.0429 µM (active)	469 nM (active)					
COC(=O)N[C@H](C(=O)N[C@@H](Cc1ccccc1)[C@@H](O)CN(Cc1ccc(-c2ccccn2)cc1)NC(=O)[C@@H](NC(=O)OC)C(C)(C)C)C(C)(C)C	inactive	inactive	inactive	inactive	inactive	inactive	inactive	inactive	inactive	inactive					
Cc1cc(C2CCCCC2)n(O)c(=O)c1	2.96 µM (active)	750 nM (active) and 1.18 µM (active)	3.09 µM (active)	7.43 µM (active)	inactive	11.9 µM (active) and 20.9 µM (active)	7.43 µM (active)	6.92 µM (active) and 17.2 µM (active)	1.09 µM (active)						
COc1ccc2cc([C@H](C)C(=O)O)ccc2c1	inactive	inactive	inactive	inactive	inactive	inactive	inactive	inactive	inactive						
O=C(O)c1cccnc1Nc1cccc(C(F)(F)F)c1	inactive	26.6 µM (active)	inactive	inactive	inactive	inactive	inactive	inactive	inactive	inactive					
CCCOc1ccc2nc(NC(=O)OC)[nH]c2c1	33.5 nM (active) and 11.8 nM (active)	0.0422 µM (active)	123 nM (active) and 27.3 nM (active)	0.001 µM (active)					inactive	29.9 nM (active)					
CCOC(=O)c1c(C)n(C)c2ccc(O)cc12	inactive	inactive	inactive	inactive	inactive	inactive	inactive	inactive	inactive						
CCCCc1ccc2nc(NC(=O)OC)[nH]c2c1	9.3 nM (active) and 21.1 nM (active)	5.3 nM (active) and 26.6 nM (active)	43.2 nM (active) and 61.7 nM (active)	1 nM (active) and 106 nM (active)		inactive	0.0118 µM (active)			9.3 nM (active) and 29.9 nM (active)					
COCCCN1CCC(NC(=O)c2cc(Cl)c(N)c3c2OCC3)CC1	inactive	inactive	inactive	inactive	inactive	inactive	inactive	inactive	inactive	inactive					
Oc1ccc(OCc2ccccc2)cc1	inactive	inactive	inactive	inactive	inactive	inactive	inactive	inactive	inactive						
COc1cc(OC)c(C(=O)CCCN2CCCC2)c(OC)c1	inactive	inactive	inactive	inactive	inactive	inactive	inactive	inactive	inactive	inactive					

Compound	Potency [1]	Potency [2]	Potency [3]	Potency [4]	Potency [5]	Potency [6]	Potency [7]	Potency [8]	Potency [9]	Potency [10]	activity change, negative = cytotoxic [1]	activity change, negative = cytotoxic [2]	activity change, negative = cytotoxic [9]	activity change, negative = cytotoxic [6]	activity change, negative = cytotoxic [7]
CCOc1cc(CC(=O)N[C@@H](CC(C)C)c2ccccc2N2CCCCC2)ccc1C(=O)O	inactive	4.69 µM (active)	inactive	inactive	inactive		inactive	inactive	inactive	inactive					
Nc1ncn([C@H]2C[C@H](O)[C@@H](CO)O2)c(=O)n1	inactive	inactive	inactive	inactive	inactive	inactive	inactive	inactive	inactive	inactive					
COc1ccccc1N1CCN(CCN(C(=O)C2CCCCC2)c2ccccn2)CC1	inactive	inactive	inactive	6.62 µM (active)	inactive		inactive		inactive	inactive					
CC1(C)NC(=O)N(c2ccc([N+](=O)[O-])c(C(F)(F)F)c2)C1=O	inactive	inactive	inactive	inactive	inactive	inactive	inactive		inactive	inactive					
CC(C)Oc1ccc2c(=O)c(-c3ccccc3)coc2c1	inactive	inactive	inactive	inactive	inactive	inactive	inactive		inactive						
Nc1cccc2c1CN(C1CCC(=O)NC1=O)C2=O (configuration not stated)	inactive	inactive	inactive	inactive	inactive	inactive	inactive	inactive	inactive	inactive					
S=c1nc[nH]c2nc[nH]c12	1.33 µM (active)	11.8 µM (active)	2.46 µM (active) and 3.43 µM (active)	531 nM (active) and 1.66 µM (active)			1.5 µM (active) and 2.96 µM (active)	15.5 µM (active) and 24.3 µM (active)	inactive						
CN(c1nccc(=O)[nH]1)C1CCN(c2nc3ccccc3n2Cc2ccc(F)cc2)CC1	inactive	2.64 µM (active)	inactive	inactive	inactive				inactive						
Cc1cc(=O)oc2cc(O)ccc12	inactive	inactive	inactive	inactive	inactive	inactive	inactive		inactive						
CN(C)C(=O)[C@H](O)[C@H](Cc1ccccc1)NC(=O)c1cc2cc(Cl)ccc2[nH]1	5.9 µM (active)	1.18 µM (active)	inactive	3.32 µM (active)	inactive		inactive								
O=C(O)c1cn(-c2ccc(F)cc2)c2cc(N3CCNCC3)c(F)cc2c1=O	inactive	inactive	inactive	inactive	inactive	inactive	inactive		inactive	inactive					
CCCCCCCCCCCCCCCCCCCCCCO	inactive	inactive	inactive	inactive	inactive	inactive	inactive	inactive		inactive					
CC(C)[N+]1(C)[C@@H]2CC[C@H]1CC(OC(=O)C(CO)c1ccccc1)C2 (some centres not stated)	9.35 µM (active)	9.35 µM (active)	inactive	inactive	inactive	11.8 µM (active)	inactive	inactive	inactive						
O=C1CCc2ccc(OCCCCN3CCN(c4cccc(Cl)c4Cl)CC3)cc2N1	inactive	inactive	inactive	inactive	inactive	inactive			inactive						
COc1c2occc2cc2ccc(=O)oc12	inactive	inactive	inactive	inactive	inactive	inactive	inactive	inactive	inactive	inactive					
C=CCc1cc(OC)c(O)c(C(=O)NCCO)c1	inactive	inactive	inactive	inactive	inactive	inactive	inactive		inactive	inactive					
CCCCC(CC)COC(=O)C(C#N)=C(c1ccccc1)c1ccccc1 (configuration not stated)	inactive	16.8 µM (active) and 7.43 µM (active)	inactive	inactive	inactive					inactive					
CCC1=C(C)CN(C(=O)NCCc2ccc(S(=O)(=O)NC(=O)NC3CCC(C)CC3)cc2)C1=O (configuration not stated)	inactive	inactive	inactive	inactive	inactive	inactive	inactive		inactive						
